These results are taken from PubChem BioAssay AID540256 (National Center for Advancing Translational Sciences (NCATS), 2011).

Among all 300,000 compounds or so, about 3,700 (1.2%) were called active. Roughly 20% stayed inconclusive and do not appear here. For the sample, actives were picked, then their nearest neighbours and some compounds at random. Unmarked numbers belong to inactive results. The call rests on the fitted dose curve; tested in HEK293 cells.
On the % scale 0 is the no-effect control and ±100 the full control effect; potency means the concentration at half of the fitted maximal effect.

The nature of the experiment: qHTS for Inhibitors of binding or entry into cells for Lassa Virus. Further: nearly all actives have a fitted effect of over 50% in size. The conditions noted are these: Lassa virus pseudotype entry inhibition, cell reporter; series mostly up to 37.9 µM; activity change, negative = inhibition: at the top concentration. (In general: In qHTS, concentration-response curves come from the screen itself.)
For the molecule `CCN(C(=O)COC(=O)c1ccccc1O)c1cccc2ccccc12`, the “activity change, negative = inhibition” value is -16.7%.
Consider `O=C(c1ccc(F)cc1)c1c[nH]c(C(=O)NCc2cccnc2)c1`, for which the “activity change, negative = inhibition” value is -22.6%.
Regarding `COc1ccc(OC)c(Cc2nnc(CCC(=O)NC3CCCC3)o2)c1`, the “activity change, negative = inhibition” value was 0.521%.
Same read-out and setting: for `O=C(Nc1ccccc1F)c1ccc2c(c1)OCO2` the value was -20.6% [at 46.1 µM]; for `Cc1oc(-c2ccccc2)nc1Cn1c(SCc2cccc(C(F)(F)F)c2)nc2cccnc21`, -28.6% [at 46.1 µM]; for `COc1ccc(CCN(C)CCN2C(=O)c3ccccc3C2=O)cc1OC`, 11.1%.
Turning to `O=C(CSc1nc2ccccc2c(=O)n1CCCO)N1CCc2ccccc21`, the “activity change, negative = inhibition” value is -14.5%.
On to `COc1ccccc1N(CCOc1ccccc1)S(=O)(=O)c1ccccc1`, for which the “activity change, negative = inhibition” value was 20.1% [at 46.1 µM].
The same measure, in the same setting: for `CC(=O)Nc1ccn(Cc2c(F)cccc2Cl)n1` the value was 23.3%; for `COc1ccccc1-c1c(C)nn2c(C)c(C(C)=O)cnc12`, 25.8%; for `NC(=S)N/N=C/c1ccc([N+](=O)[O-])cc1`, 2.75% [at 46.1 µM].
As for `CCOc1ccc(NC(=O)CN(Cc2ccccc2)S(=O)(=O)c2ccc(Cl)cc2)cc1`, the “activity change, negative = inhibition” value is -13.1% [at 46.1 µM].
The same measure, in the same setting: for `CC1CN(C(=S)SCC(=O)c2ccccc2)CC(C)O1` (configuration not stated) the value was 3.79%.
For the molecule `CCOc1ccc(N(Cc2ccccc2)C(=O)c2nc(S(C)(=O)=O)ncc2Cl)cc1`, the Potency was 2.51 µM (active).
Take `COc1ccc(C(=O)O/N=C(\N)Cc2ccc(Cl)cc2Cl)cc1OC`: the Potency is 20 µM (active).
Take `COc1cccc(CC(=NO)c2cccc(OC)c2)c1`: the “activity change, negative = inhibition” value is -0.0231% [at 46.1 µM].
In the case of `Cc1cccc(NC(=O)c2cccc(S(=O)(=O)N3CCCC3)c2)n1`, the “activity change, negative = inhibition” value was 12.1%.
On to `Cc1cc(S(=O)(=O)Nc2ccc(C(=O)NCC(c3ccco3)N3CCCC3)cc2)ccc1F` (configuration not stated), for which the “activity change, negative = inhibition” value is 12.3% [at 46.1 µM].
On the same count and under the same terms, with `OC(COc1ccccc1)CN1CCN(c2cccc(Cl)c2)CC1` (configuration not stated) the figure was 14.8%; with `COc1cccc(Nc2ncccc2C(=O)O)c1`, 12.8%; with `CCOc1nc(-c2ccc(OC)cc2)ccc1-c1noc(-c2cc(OC)c(OC)c(OC)c2)n1`, 3.47%.
Consider `NS(=O)(=O)c1ccc(N=Nc2c(=O)[nH]c3ccc4[nH]cccc4c23)cc1`, for which the Potency was 0.628 µM (active).
For the molecule `O=C(CCC1CCCCC1)Nc1cc(C(F)(F)F)ccc1N1CCOCC1`, the “activity change, negative = inhibition” value is -7.6%.
As to `CCCOc1ccc(C(=O)NCCc2ccccc2)cc1`, the Potency was 2.51 µM (active).
On the same count and under the same terms, for `COc1cccc(-c2nc(S(=O)(=O)c3ccc(C)cc3)c(NCc3ccccc3)o2)c1` the value was 10 µM (active).
As to `COc1ccc(Cl)cc1NC(=O)NCC1CCN(Cc2ccccc2F)CC1`, the “activity change, negative = inhibition” value was -5.4% [at 46.1 µM].
Consider `CC(C)c1ccc(S(=O)(=O)N2CCN(C(=O)CN3C(=O)NC(C)(c4ccccc4)C3=O)CC2)cc1` (configuration not stated), for which the “activity change, negative = inhibition” value is -6.41%.
Same read-out and setting: for `CC1Cc2ccccc2N1S(=O)(=O)c1cccc(C(=O)OCC(=O)N2CCOCC2)c1` (configuration not stated) the value was -11.3% [at 46.1 µM].
Regarding `Cc1cc2occ(CC(=O)NNC(=O)c3ccccc3F)c2cc1C`, the “activity change, negative = inhibition” value was 24% [at 46.1 µM].
As for `O=C(c1ccccc1)N1CCN(C(=O)c2cc3nc(-c4ccccc4)cc(C(F)(F)F)n3n2)CC1`, the Potency was 11.2 µM (active).
As to `COc1cccc(CNC(=O)c2ccc3c(c2)sc2nc(-c4cccc(OC)c4)cn23)c1`, the “activity change, negative = inhibition” value was -0.598% [at 46.1 µM].
Regarding `CC(C)OCCCNC(=O)CN1C(=O)/C(=C/c2ccccc2F)Oc2ccccc21`, the “activity change, negative = inhibition” value was 1.39% [at 46.1 µM].
